AmpC no deterg: AmpC beta-lactamase inhibition without detergent. AmpC nitrocefin hydrolysis, absorbance 480 nm, 0.0001% Triton. 0.52% of 330,000 active. P00811. Potency, µM (series often up to 57.1 µM), without a hit: at the highest dose activity change, negative = inhibition, most hits filed as inhibitors. AID 485341;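 also: plate controls were no compound for no effect and no enzyme for full effect; nearly all actives have a fitted effect of over 20% in size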
Target sequence (P00811 whole entry, looked up): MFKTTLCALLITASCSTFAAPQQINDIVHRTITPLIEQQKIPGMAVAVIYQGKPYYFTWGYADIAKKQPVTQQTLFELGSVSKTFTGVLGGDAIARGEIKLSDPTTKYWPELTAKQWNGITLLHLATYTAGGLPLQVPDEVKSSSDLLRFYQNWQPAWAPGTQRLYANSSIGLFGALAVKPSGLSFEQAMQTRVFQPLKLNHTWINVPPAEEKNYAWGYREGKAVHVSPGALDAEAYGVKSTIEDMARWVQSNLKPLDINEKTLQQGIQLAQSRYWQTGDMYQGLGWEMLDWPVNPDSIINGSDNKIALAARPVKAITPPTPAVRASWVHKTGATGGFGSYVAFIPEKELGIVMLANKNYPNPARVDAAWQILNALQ
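20 mM phosphate pH 7.0 + 0.01% (detergent screen) or 0.0001% Triton X-100; 5.3 nM AmpC reagent; cpd preinc 15 min RT; nitrocefin (800 uM stock) to start; A480 q20 s × 4 min; Activity was normalised to no-enzyme and no-compound control wells.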
Pf growth 48h: inhibits P. falciparum growth in the first generation, 48 h; AID 504832; P. falciparum luciferase growth in erythrocytes, 48 h; Potency, µM (titrated, usually from 28.7 µM), inactives show at the highest dose activity change, negative = inhibition, usual class: inhibitors; 5.9% of 310,000 active
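Read-out is firefly luciferase luminescence from an integrated reporter in P. falciparum, so falling signal marks reduced parasite growth. Infected erythrocytes were at 2% hematocrit and 0.1% parasitemia (final) in Albumax-supplemented RPMI 1640.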
AmpC detergent: blocks E. coli AmpC beta-lactamase in detergent assay; P00811; AmpC hydrolysis of nitrocefin, absorbance 480 nm, 0.01% Triton; Potency, µM (series often up to 114 µM), for the others: top-dose activity change, negative = inhibition, hits mostly inhibitors; 0.041% of 370,000 active; AID 485294;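 also: 0% = no-compound wells and -100% = no-enzyme wells; nearly all actives have a fitted effect of over 25% in size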
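20 mM phosphate pH 7.0 + 0.01% (detergent screen) or 0.0001% Triton X-100; 5.3 nM AmpC reagent; cpd preinc 15 min RT; nitrocefin (800 uM stock) to start; A480 q20 s × 4 min; Activity was normalised to no-enzyme and no-compound control wells.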
AMA1 RON2 block: disrupts binding of P. falciparum AMA1 to RON2; AlphaScreen AMA1-biotinylated RON2 peptide binding; Potency, µM (highest dose often 58.2 µM), without a hit: at the highest dose activity change, negative = inhibition, most hits filed as inhibitors; 0.2% of 360,000 active;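 also: 0% = vehicle wells and -100% = peptide control; nearly all actives have a fitted effect of over 45% in size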
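AMA1 (3D7) with his tag at 25 nM final met compounds first, then biotinylated RON2 peptide at 25 nM; detection used donor plus acceptor beads, 10 µg/mL apiece, read by AlphaScreen after 30 min at room temperature.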
Pf growth 96h: inhibits malaria parasite growth, 96 h; P. falciparum luciferase reporter growth, 96 h; Potency, µM (titrated, usually from 28.7 µM), for the others: at the highest dose activity change, negative = inhibition, most hits filed as inhibitors; 6.9% of 320,000 active; AID 504834
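Parasite growth measured via integrated firefly luciferase reporter in P. falciparum. Infected erythrocytes at 2% hematocrit, 0.05% parasitemia final were treated 96 hours at 37 C under 5% CO2, and luminescence was read.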
HCV inhibitor: HCV inhibition; Huh7.5.1 HCVcc-Cre infection, luciferase reporter, 44 h; Potency, µM (top dose mostly 41.8 µM), for the others: at the highest dose activity change, negative = inhibition, actives largely listed as inhibitors; 3.4% of 340,000 active; AID 651820
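Antiviral activity was scored by luciferase reporter output from cells infected with HCVcc-Cre (~0.5 moi) in presence of compound, 44 h infection period, cells seeded 1,000/well 4 h prior.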
Active calls of the source: *; i = inactive; u = inconclusive; x = no result given; [ ] = remark or other dose. In the library only some 11% were active in any assay of this set; here they are far more common. Calls follow the shape of the dose curve; as a rule, active = well fitted curve in the direction sought with a large enough effect; inconclusive = small, poorly fitted or top-dose-only effect, or another doubt; inactive = no such curve, though single readings can be large; an effect the other way counts as inactive or inconclusive. Unless noted, % is scaled to controls: 0 for no effect and ±100 for the full control effect; potency is read from the fitted curve at half-maximal effect.

SMILES | AmpC no deterg | Pf growth 48h | AmpC detergent | AMA1 RON2 block | Pf growth 96h | HCV inhibitor
C=CCNc1nc(-c2c(C)nc3sccn23)cs1 | -19% | -8% | -2% | 12% | 5% | u
COc1ccccc1NS(=O)(=O)c1ccc2oc(SCC(C)=O)nc2c1 | 10% | 20% | -12% | -3% | 6% | -7%
Cc1ccc(Cn2ccc(NC(=O)c3cc4nc(-c5ccco5)cc(C(F)(F)F)n4n3)n2)cc1 | -18% | 43% | -1% | 0% | i | -18%
CCCNC(=O)C1(O)c2cc(Br)ccc2NC(=O)N1c1ccc(Cl)cc1 (stereo unspecified) | -21% | 2%[0.00184 µM] | 2% | 0% | 31% | 17%
CC1CCN(c2nc3ccc(C(=O)N4CCN(Cc5ccccc5)CC4)cc3s2)CC1 | 123% | x | -15% | -24% | -17% | 11µM*
CCCN(C(=O)c1coc(=O)c2ccccc12)c1ccccc1C | x | x | 2% | x | x | x
Cc1cccc(NC(=O)C2CCCN(S(=O)(=O)c3c(C)[nH]c(=O)[nH]c3=O)C2)c1C (stereo unspecified) | x | x | -4% | x | x | x
COc1ccc(C=C2SC(=S)NC2=O)cc1 | x | x | x | 1% | x | -1%
Cc1cccc(OCC(=O)NCC(=O)N/N=C/c2ccc(O)cc2O)c1 | -28% | 10µM* | 7% | 83% | u | u
CCn1c(=O)n(-c2ccc(F)cc2)c(=O)c2sc3ccccc3c21 | x | x | 13% | x | x | x
COc1ccc(Cl)cc1S(=O)(=O)N1CCN(C(=O)c2cc(OC)c(OC)c(OC)c2)CC1 | 160% | u | -12% | -13% | 12µM* | 4%
COC(=O)CC1(C(=O)OC)Oc2ccc(Br)cc2C(=O)N1c1cccc(Cl)c1Cl (stereo unspecified) | 42% | u | -12% | -2% | 13µM* | u
O=C(COc1ccc2ccccc2c1)NC1CC(=O)N(c2cccc(F)c2)C1 (stereo unspecified) | x | x | 2% | x | x | x
COc1ccc(Cl)cc1S(=O)(=O)N1CCN(C)CC1 | -6% | x | -11% | 15% | -12% | 9%
COc1ccc(S(=O)(=O)N2CCOCC2)cc1NC(=O)Cc1sc(C)nc1-c1ccc(F)cc1 | 63% | u | -17% | 1% | u | -26%
CCCc1cc(C(=O)Nc2cccnc2Cl)no1 | -1% | x | 6% | -5% | 12µM* | -11%
COc1ccc(Cl)cc1S(=O)(=O)N1CCC(C(=O)NC2CC2)CC1 | 28% | u | -4% | 3% | 8.3µM* | 10%
CCc1ccc(S(=O)(=O)c2nnn3c2nc(Nc2ccc(NC(C)=O)cc2)c2sccc23)cc1 | x | x | 8% | x | x | x
CCOC(=O)C1=C(C)NC(SCC(=O)OC)=C(C#N)C1c1ccc(C(=O)OC)cc1 (stereo unspecified) | 66% | u | 1% | 52% | 37% | 12%
COc1cccc(N2CCN(C3=NS(=O)(=O)C(c4ccc(C)cc4)=C3C)CC2)c1 | x | x | -5% | x | x | x
O=C(c1cc2cc(F)ccc2[nH]1)N(Cc1cccnc1)CC1CCCN(C2CCCCC2)C1 (stereo unspecified) | 54% | 2.6µM* | 7% | -3% | u | u
O=C(NCc1ccccn1)c1ccc(OC2CCN(Cc3ccc(F)cc3F)CC2)cc1 | 100% | 12µM* | -5% | -3% | -3% | -30%
COc1ccc(S(=O)(=O)N2CCCCCC2)cc1C(=O)NCc1ccccc1Cl | -25% | 5.9µM* | 0% | -16% | 8.3µM* | 9%
COC(=O)c1sccc1S(=O)(=O)N(CC(=O)NCc1ccc(F)cc1)c1ccccc1 | x | x | 16% | x | x | x
CN(Cc1ccc(F)cc1)C(=O)c1cccc(S(=O)(=O)N2CCN(c3ccccc3)CC2)c1 | 37% | 9.3µM* | -4% | u | u | 13µM*
SMILES | AmpC no deterg | Pf growth 48h | AmpC detergent | AMA1 RON2 block | Pf growth 96h | HCV inhibitor
COC(=O)c1c(-c2ccc(OC)cc2)sc2ccccc12 | -4% | u | 0% | x | u | 7%
CCOc1ccc(C(=O)NCc2ccc3c(c2)CCN3C(=O)c2ccc(Cl)cc2)cc1 | x | x | 7% | x | x | x
COc1ccc(-c2ccc3c(c2)[C@@H]2C[C@H](N(C)C(=O)Nc4ccccc4)[C@H]([C@H](C)O)C(=O)N2CC3)cc1 | x | x | x | -1% | x | 2µM*
CCN1CCN(c2ncnc3c2sc2nc(N4CCOCC4)c4c(c23)CCC4)CC1 | -3% | -4% | 9% | 1% | 52% | 17%
CC(C)Cn1c(N)c(C(=O)COC(=O)/C=C/c2cccs2)c(=O)n(C)c1=O | 10% | u | -4% | -5% | u | 4µM*
Cc1ccc(S(=O)(=O)N2CCN(C3CCN(Cc4ccccc4)CC3)CC2)cc1 | 5% | 6% | -18% | -10% | -8%[5.75 µM] | -17%
COc1ccc([C@@H]2[C@@H]3C(=O)N(C(C)(C)C)C(=O)[C@@H]3[C@]3(CC(C)C)C(=O)N(c4ccc(C(F)(F)F)cc4)C(=O)N23)cc1 | -12% | 12µM* | -20% | 12% | 3.7µM* | 15%
CC(C)CCNc1nnnc2c1sc1nc(N3CCOCC3)c3c(c12)CC(C)(C)SC3 | -34% | u | u | -2% | x | -2%
COc1cc(CNCCN2CCOCC2)ccc1OCc1ccccc1Cl | 21% | u | -11% | 1% | 12µM* | u
NC(=O)[C@H]1CC2(CC(c3cccc(NC(=O)COc4ccc(Cl)cc4)c3)=NO2)CN1C(=O)C(c1ccccc1)c1ccccc1 (stereo partly specified) | 40% | 13µM* | 3% | 8% | u | u
COCC(C)n1c(SCC(=O)c2cc(C)n(C)c2C)nc2ccccc2c1=O (stereo unspecified) | 148% | 13µM* | 6% | u | u | u
NC(=S)N/N=C\c1c(OCc2ccccc2Cl)ccc2ccccc12 | -32% | 10µM* | 4% | 25% | 42% | 7.9µM*
CC(C)NC(=O)c1ccc(CSc2nc3ccncc3n2Cc2cccc(F)c2)cc1 | x | x | 16% | x | x | x
CCN(C(=O)Cn1nc(Cc2ccncc2)c2ccccc2c1=O)c1cccc(C(F)(F)F)c1 | x | x | 11% | x | x | x
Cc1cccc(Nc2c([N+](=O)[O-])c(=O)n(C)c3ccccc23)c1 | -45% | 15µM* | -9% | 11% | 10µM* | u
COc1ccc(/C=C2/SC(=O)NC2=O)cc1 | -40% | 73% | -3% | 3% | 13µM* | 7%
Cc1ccccc1Cn1c2ccccc2c2cnn(CC(=O)NCCc3ccccc3)c(=O)c21 | x | x | 1% | x | x | x
COc1ccc(NC(=O)CSc2nc3c([nH]c4ccccc43)c(=O)n2-c2ccccc2)c(OC)c1 | x | x | 6% | x | x | x
CC1(C)CC(O)C(C)(C)N1O (stereo unspecified) | 6% | 80% | u | 0% | 13µM* | 6%
COc1cccc(-n2nnc3c(=O)n(Cc4c(F)cccc4Cl)cnc32)c1 | -18% | 8% | u | -7% | 9.3µM* | 6%
CC(CO)NC(=O)C1C=C2c3cccc4[nH]cc(c34)CC2N(C)C1 (stereo unspecified) | x | -8% | x | x | u | x
COc1ccc(CCNS(=O)(=O)c2cc(-c3cc(C)no3)ccc2OC)cc1OC | x | x | 1% | x | x | x

From PubChem BioAssay
